From PubChem BioAssay
Sampled rows, rich in hits. Any-hit rate of the full collection: about 8.9%.
IMPase Li cell = cell-permeable IMPase inhibitors with lithium potentiation | 210,000 compounds, 0.35% hits | Potency, µM (titrated, usually from 59.4 µM), usual class: inhibitors | AID 1457 | CHO-M1 cells, IP1 TR-FRET (IP-One), carbachol + lithium;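 note: IP1 builds up when IMPase is blocked and the TR-FRET signal falls; nearly all actives have a fitted effect of over 50% in size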
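Concentration–response in CHO-M1 cells, lithium-potentiated; 30 min at 37C. IP1 detected by competitive TR-FRET after 10 min lysis at RT. Hill-fitted AC50.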
HPGD inh = blocks human HPGD enzyme activity. 150,000 compounds, 4.3% hits. purified HPGD, NADH fluorescence kinetic, PGE2 substrate. Potency, µM, usual class: inhibitors. AID 894. P15428; active = well fitted inhibition curve with a large enough effect, not every such curve was filed as active; inconclusive = small, poorly fitted or top-dose-only effect, or another doubt; inactive = no such curve, though single readings can be large or run the other way
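NADH formation kinetics: reaction with 30 uM PGE2 and 1 mM NAD+ (final), 20 nM enzyme, Tris-HCl pH 8 with Tween 20, after 15 min compound preincubation at room temperature. Fluorescence change, last versus first of five reads.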
IMPase inh = IMPase inhibition in cells; inhibition (IP1 accumulation), % at 46.1 µM; P97697; CHO-M1 cells, IP1 accumulation, HTRF TR-FRET ratio; 120,000 tested, under 10 active; active = well fitted curve in the direction sought with a large enough effect in the signal ratio, not every such curve was filed as active; inconclusive = small, poorly fitted or top-dose-only effect, or a change in a side signal; inactive = no such curve, though single readings can be large or run the other way; the % refers to the signal ratio;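 note: cells stimulated with carbachol in lithium chloride buffer; higher means more IMPase inhibition seen as more IP1 and lower FRET ratio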
Target sequence (P97697 whole entry, looked up): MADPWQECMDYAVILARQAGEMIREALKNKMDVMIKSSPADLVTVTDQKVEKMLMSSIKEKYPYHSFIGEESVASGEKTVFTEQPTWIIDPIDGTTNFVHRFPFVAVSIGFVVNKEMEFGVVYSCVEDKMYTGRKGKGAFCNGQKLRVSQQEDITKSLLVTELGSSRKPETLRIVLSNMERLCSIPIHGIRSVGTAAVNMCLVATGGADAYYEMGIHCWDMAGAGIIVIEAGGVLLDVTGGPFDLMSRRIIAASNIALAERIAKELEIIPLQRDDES
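Cellular IMPase inhibition is scored as a rise in cytosolic IP1, detected by competitive TR-FRET between d2-labelled IP1 and a europium anti-IP1 antibody. M1-expressing CHO cells were stimulated with carbachol for 30 min at 37C, with lithium (50 mM LiCl) present in the buffer.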
ALDH1A1 inh = blocks purified human ALDH1A1 activity | Purified ALDH1A1, NADH fluorescence, propionaldehyde substrate | Potency, µM (series often up to 75.3 µM), actives largely listed as inhibitors | 220,000 compounds, 7.3% hits | AID 1030; active = well fitted inhibition curve with a large enough effect, not every such curve was filed as active; inconclusive = small, poorly fitted or top-dose-only effect, or another doubt; inactive = no such curve, though single readings can be large or run the other way
Target sequence (P00352 whole entry, looked up): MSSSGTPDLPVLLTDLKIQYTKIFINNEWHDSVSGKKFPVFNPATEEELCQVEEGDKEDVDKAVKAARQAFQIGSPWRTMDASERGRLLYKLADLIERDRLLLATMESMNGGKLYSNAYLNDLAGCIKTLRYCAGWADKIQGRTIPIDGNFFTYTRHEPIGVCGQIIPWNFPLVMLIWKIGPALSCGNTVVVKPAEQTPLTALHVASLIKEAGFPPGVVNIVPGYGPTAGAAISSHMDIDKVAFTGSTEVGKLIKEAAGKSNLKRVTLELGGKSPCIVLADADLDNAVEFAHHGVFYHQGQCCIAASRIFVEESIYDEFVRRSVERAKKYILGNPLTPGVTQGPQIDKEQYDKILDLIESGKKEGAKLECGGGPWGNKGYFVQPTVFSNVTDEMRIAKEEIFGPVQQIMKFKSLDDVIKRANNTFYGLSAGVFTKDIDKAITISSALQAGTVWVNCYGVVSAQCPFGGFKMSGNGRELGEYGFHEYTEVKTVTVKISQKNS
NPSR antagonist = neuropeptide S receptor (human) antagonism, cAMP; CHO-NPSR cells, cAMP TR-FRET, antagonist mode; Potency, µM (top dose mostly 38.3 µM), actives largely listed as inhibitors; Q6W5P4; 220,000 compounds, 1% hits; note: nearly all actives have a fitted effect of over 50% in size
ALOX12 inhib = blocks human 12-lipoxygenase activity | Potency, µM (top dose mostly 57.1 µM), most hits filed as inhibitors | purified 12-hLO, xylenol orange hydroperoxide absorbance | 150,000 compounds, 0.12% hits | AID 1452; note: nearly all actives have a fitted effect of over 55% in size
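Lipoxygenase turnover measured by absorbance at 573 and 405 nm after Fe-XO development. Human 12hLO 150 nM, arachidonate 40 uM, pH 7.0 Hepes buffer with detergent; 15 min compound preincubation, 30 min reaction.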
Of the large screens only hits and unclear results are named; the others gave an inactive call. Unless noted, calls come from the whole dose curve; as a rule, active = well fitted curve in the direction sought with a large enough effect; inconclusive = small, poorly fitted or top-dose-only effect, or another doubt; inactive = no such curve, though single readings can be large; an effect the other way counts as inactive or inconclusive.

COc1ccccc1NS(=O)(=O)c1ccc(O)c(C(=O)OCC(=O)N2c3ccccc3CC2C)c1 (stereo not drawn)	ALDH1A1 inh 7.9µM (no result: HPGD inh, IMPase inh, ALOX12 inhib)
COc1ccc(-c2nnc(SCCC(=O)O)n2-c2ccccc2)cc1	HPGD inh 32µM, ALDH1A1 inh inconclusive
Cc1[nH]nc2c1C(c1ccoc1)C(C#N)=C(N)O2 (stereo not drawn)	none
Cc1c2c(nc3nc4ccccc4n13)CCCC2=O	none
CN(C)c1[nH]c(=O)c(C#N)c2c1CCN2Cc1ccccc1	HPGD inh 13µM, ALDH1A1 inh inconclusive
COC(=O)c1sccc1NC(=S)N1CCCCC1	HPGD inh inconclusive, ALDH1A1 inh 7.94µM, NPSR antagonist inconclusive
COCCCN1C(=O)C(O)=C(C(=O)c2ccc(C)o2)C1c1cccc(Br)c1 (stereo not drawn)	IMPase Li cell 10µM, IMPase inh inconclusive
Cc1ccc(NC(=O)c2noc3c2CC(C(C)(C)C)CC3)cc1 (stereo not drawn)	HPGD inh inconclusive, IMPase inh inconclusive
CN(C)C(/C=C/Nc1cccc([N+](=O)[O-])c1)=C(C#N)C#N	ALDH1A1 inh inconclusive (no result: HPGD inh, IMPase inh, ALOX12 inhib)
CS(=O)(=O)c1ccc2c(c1)sc1nc(=O)c(/C=C3/C=CC(=O)C(O)=C3)c(N)n12	ALDH1A1 inh 13µM (no result: IMPase Li cell, HPGD inh, IMPase inh, ALOX12 inhib)
Cc1ccc(-c2nc3n(n2)C(=O)CC(c2ccc(Cl)cc2)S3)cc1 (stereo not drawn)	none (no result: IMPase Li cell, HPGD inh, ALDH1A1 inh, NPSR antagonist, ALOX12 inhib)
O=c1c(/C=N/O)coc2ccc3ccccc3c12	ALDH1A1 inh 11.2µM
CC(=O)N(\C=C/C=C/C=C1\Sc2ccccc2C1=O)c1ccccc1	ALDH1A1 inh 18µM (no result: HPGD inh, IMPase inh, ALOX12 inhib)
Cc1cc(C(=O)Oc2ccccc2C(=O)O)c(C)o1	none
O=S(=O)(Nc1nc2ccccc2nc1Cl)c1ccc(Cl)cc1	ALDH1A1 inh inconclusive (no result: IMPase inh)
COc1ccc2c(c1)sc(=N)n2CC(=O)Nc1cc(C)cc(C)c1	none (no result: HPGD inh, IMPase inh, ALOX12 inhib)
CCC(C)(C)NC(=O)C(c1ccco1)N(C(=O)Cn1nnc2ccccc21)c1ccc2c(c1)OCO2 (stereo not drawn)	none
CN(C)S(=O)(=O)c1ccc(C(=O)OCc2ccc(C#N)cc2)cc1	none
CC(=O)Nc1ccc(S(=O)(=O)N2CCN(C(C)CCc3ccccc3)CC2)cc1 (stereo not drawn)	ALDH1A1 inh 31.6µM
CC(C)C1Cc2c(sc3[nH]c(=S)n(Cc4ccccc4)c(=O)c23)CO1 (stereo not drawn)	HPGD inh inconclusive, NPSR antagonist 10µM
CC(CNCc1ccc2c(c1)OCO2)NCc1ccc2c(c1)OCO2 (stereo not drawn)	ALDH1A1 inh inconclusive
NS(=O)(=O)c1ccc(NC(=S)NC2CCCCCC2)cc1	ALDH1A1 inh inconclusive (no result: IMPase inh)
Nc1[nH]c(=S)[nH]c(=O)c1-c1ccccc1	HPGD inh 25µM, ALDH1A1 inh inconclusive
CCOC(=O)CSC1=NC(=O)/C(=C\c2ccc(Cl)cc2)S1	HPGD inh 2.2µM, ALDH1A1 inh 20µM
Cc1sc2ncnc(SC(C)C(=O)N3c4ccccc4Sc4ccccc43)c2c1C (stereo not drawn)	none
CC(C)n1c(SCCCc2ccccc2)nc2c1c(=O)[nH]c(=O)n2C	HPGD inh 20µM, ALDH1A1 inh inconclusive
CN1C(=S)SC(/[N+]([O-])=C\c2ccc(Cl)cc2)C1(C)C (stereo not drawn)	none
Cc1cnc(C(=O)OCC(=O)NC2CCCCCC2)cn1	none (no result: HPGD inh, IMPase inh, ALOX12 inhib)
O=C1C=C(O)c2cccc(O)c2C1=O	none (no result: IMPase Li cell, HPGD inh, IMPase inh, ALDH1A1 inh, ALOX12 inhib)
CNc1nc(SCc2ccc(C)cc2)nc2c1CCCC2	HPGD inh inconclusive, ALDH1A1 inh 6.3µM, NPSR antagonist inconclusive
CCOC(=O)CNC(=O)CSc1nc(-c2ccc(C)cc2)ns1	ALDH1A1 inh inconclusive (no result: HPGD inh, IMPase inh, ALOX12 inhib)
COc1cccc(/C=C/C(=O)OCC(=O)c2cc(C)n(CC3CCCO3)c2C)c1OC (stereo not drawn)	ALDH1A1 inh inconclusive (no result: IMPase Li cell, HPGD inh)
COc1ccc(C(=O)NC(=S)N2CCCCC2)cc1	HPGD inh 17.8µM, ALDH1A1 inh 15.8µM
CC1(C)Cc2ccccc2C(CSc2ccccc2C(=O)O)=N1	ALDH1A1 inh 40µM (no result: HPGD inh, IMPase inh, ALOX12 inhib)
NC(=O)CNC(=O)[C@@H]1CC2(CC(c3cccc([N+](=O)[O-])c3)=NO2)CN1C(=O)c1ccccc1 (stereo partly drawn)	ALDH1A1 inh 1µM
C=CCc1cccc(C2Nc3ccccc3C(=O)N2O)c1O (stereo not drawn)	HPGD inh 7.1µM, ALOX12 inhib inconclusive
CCOP(=O)(c1ccc(N(C)C)cc1)C(O)c1cc(OC)c(OC)c(OC)c1 (stereo not drawn)	none
CCOC(=O)c1cnc2ccc(C(=O)OC)cc2c1Nc1ccc(N2CCOCC2)cc1	none (no result: IMPase Li cell, HPGD inh, ALDH1A1 inh, NPSR antagonist, ALOX12 inhib)
S=c1[nH]nc(CSCc2ccccc2Cl)n1C1CCCCC1	ALDH1A1 inh inconclusive (no result: HPGD inh, IMPase inh, ALOX12 inhib)
CCCCNC(=S)N=Nc1c(O)n(Cc2ccccc2)c2ccccc12	ALDH1A1 inh 20µM (no result: IMPase Li cell, HPGD inh)
CCn1c(SCC(=O)NCCc2ccccc2)nnc1-c1cccs1	HPGD inh 28µM
C=CCSc1n[nH]c(-c2ccc(OC)cc2)n1	HPGD inh 14µM, ALDH1A1 inh inconclusive
Cc1cc(SCC(=O)c2ccccc2)nc2ccccc12	none (no result: IMPase inh, NPSR antagonist)
COc1cccc(NC(=O)CSCC(=O)O)c1	none
COc1ccc(C(=O)/C(C#N)=N/Nc2ccc([N+](=O)[O-])cc2)cc1	ALDH1A1 inh inconclusive (no result: HPGD inh, IMPase inh, ALOX12 inhib)
N#CCc1c(C#N)c(N)nc(N2CCN(C=O)CC2)c1C#N	ALDH1A1 inh 7.1µM (no result: HPGD inh, IMPase inh, ALOX12 inhib)
O=Cc1ccc(Oc2ccc(F)cc2)nc1	ALDH1A1 inh 15.8µM (no result: HPGD inh, IMPase inh, ALOX12 inhib)
Cc1cc(C)cc(OCC(=O)NNC(=O)c2ccoc2C)c1	none
Cc1ccc(C(=O)N2CCN(c3ccc([N+](=O)[O-])cc3-n3cccc3)CC2)cc1	NPSR antagonist 10µM (no result: IMPase Li cell, HPGD inh, IMPase inh, ALDH1A1 inh, ALOX12 inhib)
COCCOC(=O)c1c(C)oc2ccc(NS(=O)(=O)c3ccccc3)cc12	ALDH1A1 inh 20µM
O=C1c2ccccc2C(=O)C12OC2c1ccc(Cl)cc1 (stereo not drawn)	ALDH1A1 inh 0.79µM, NPSR antagonist inconclusive, ALOX12 inhib inconclusive (no result: IMPase inh)
CC(=O)NCCNc1ncncc1-c1ccccc1C(F)(F)F	none (no result: IMPase inh, NPSR antagonist)
O=C(CC1SC(=O)N(c2ccccc2)C1=O)Nc1cccc2ccccc12 (stereo not drawn)	none (no result: IMPase Li cell, HPGD inh, IMPase inh, ALDH1A1 inh, ALOX12 inhib)
COC(=O)c1sc(NC(=O)c2ccc(Cn3cc(Cl)cn3)o2)c(C#N)c1C	HPGD inh 15.8µM, ALDH1A1 inh 3.55µM, NPSR antagonist inconclusive
